# PubChem BioAssay AID651725 (National Center for Advancing Translational Sciences (NCATS), 2012)
# In all, about 360,000 compounds went through this assay and about 2,000 (0.56%) were called active. Inconclusive results (about 2%) are left out. The sample as a whole holds a higher share of actives than the screen did. Unmarked numbers belong to inactive results. Rule as the data show it: active = activity change below about -65%; inconclusive = mostly about -30% to -63%; inactive = weaker than that.
# Biological target: Homeobox protein SIX1 (Homo sapiens) + Protein phosphatase EYA2 (Homo sapiens) (UniProt Q15475+O00167)
# Experiment: qHTS Assay for Inhibitors of the Six1/Eya2 Interaction
# Conditions: AlphaScreen GST-Six1/His-Eya2 binding, biochemical; hits give low values
# Description: Its expression is low or undetectable in normal adult breast tissue but the gene is over-expressed in 50% of primary breast tumors and 90% of metastatic lesions. […] Similar to Six1, Eya2 is also not expressed in most normal adult tissues, but is reexpressed in cancers. The Six1-Eya interaction is essential for proliferation during embryonic development, and both Six1 and Eya2 have been independently implicated in the same types of cancer. Because Six1 and Eya2 are embryonic genes with little expression in adult tissues, inhibitors of their expression/activity are likely to have limited side effects. Our goal is to identify inhibitors of the Six1/Eya interaction for potential cancer therapy. To this end, we have developed a homogenous AlphaScreen assay targeting the Six1/Eya interaction. We performed a large scale HTS of the Molecular Libraries Small Molecule Repository (MLSMR) to identify inhibitors of the Six1/Eya interaction as potential anti-cancer therapeutics. Compounds identified can also be used as chemical probes to better understand the biological functions of Six1 and Eya. NIH Chemical Genomics Center [NCGC] NIH Molecular Libraries Probe Centers Network [MLPCN] MLPCN Grant: DA033147 Assay Submitter (PI): Rui Zhao, University of Colorado Denver
# The first step of the 5 uL AlphaScreen assay is to dispense assay buffer (50 mM Tris, pH 8.0, 300 mM NaCl, 0.05% BSA, 0.02% Tween 20, 1 mM TCEP) into a Greiner 1536 white solid bottom microtiter plate (789175-F). Five microliters is added to Column 1, 4 uL is added to Column 2 and 3 uL is added to Columns 3 through 48. A 5X protein solution (250 nM GST-Six1 protein + 500 nM His-tagged Eya2 protein) is mixed and 1 uL is dispensed to Columns 3-48. Using a 1536 pintool, 23 nL of compound is transferred to the assay plate. A solution of 5X AlphaScreen beads is mixed (50 ug/mL Glutathione linked donor beads + Nickel chelated acceptor beads) and 1 uL is dispensed to Columns 2-48. The assay plate is incubated for one hour, with a lid, at 37 deg C in the dark. The plate is read using a Perkin Elmer Envision using an AlphaScreen protocol.
# % is scaled to controls: 0 for no effect and ±100 for the full control effect.
# Sequence of Homeobox protein SIX1 (Homo sapiens) + Protein phosphatase EYA2 (Homo sapiens) (O00167 whole entry, looked up): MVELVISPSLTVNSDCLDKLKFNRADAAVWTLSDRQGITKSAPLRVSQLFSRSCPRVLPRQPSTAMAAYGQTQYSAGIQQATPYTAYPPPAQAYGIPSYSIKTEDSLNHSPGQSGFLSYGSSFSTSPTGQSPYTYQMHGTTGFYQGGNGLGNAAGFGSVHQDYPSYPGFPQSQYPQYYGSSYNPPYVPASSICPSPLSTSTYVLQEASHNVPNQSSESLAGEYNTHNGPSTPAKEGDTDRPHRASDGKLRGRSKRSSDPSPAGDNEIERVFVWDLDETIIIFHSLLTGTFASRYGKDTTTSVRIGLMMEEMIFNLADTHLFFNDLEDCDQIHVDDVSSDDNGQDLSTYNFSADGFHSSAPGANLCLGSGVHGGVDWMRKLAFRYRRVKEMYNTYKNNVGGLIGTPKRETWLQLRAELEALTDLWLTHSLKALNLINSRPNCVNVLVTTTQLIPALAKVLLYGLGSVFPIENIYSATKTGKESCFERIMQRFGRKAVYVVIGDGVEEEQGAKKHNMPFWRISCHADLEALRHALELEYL
# Sequence of Homeobox protein SIX1 (Homo sapiens) + Protein phosphatase EYA2 (Homo sapiens) (Q15475 whole entry, looked up): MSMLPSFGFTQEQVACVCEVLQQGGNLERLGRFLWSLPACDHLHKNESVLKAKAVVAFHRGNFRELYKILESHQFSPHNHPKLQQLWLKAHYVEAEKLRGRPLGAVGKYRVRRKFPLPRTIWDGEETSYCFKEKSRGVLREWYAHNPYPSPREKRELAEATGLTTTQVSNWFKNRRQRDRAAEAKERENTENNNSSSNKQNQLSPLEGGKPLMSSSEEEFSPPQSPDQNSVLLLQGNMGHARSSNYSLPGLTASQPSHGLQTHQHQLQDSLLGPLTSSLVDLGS
row,SMILES,activity change
1,COc1cc(/C=N/NC(=S)Nc2cccnc2)cc(OC)c1O,0%
2,C=C(C)CNC(=S)N/N=C/c1ccccc1OCC(=O)O,0.44%
3,O=C(N/N=C/c1cccc(OC(=O)c2ccc([N+](=O)[O-])cc2)c1)c1cccnc1,-3.98%
4,COc1ccc(C(C(=O)Nc2c(C)cccc2C)N2CCN(c3ccc(C)cc3)CC2)cc1 (stereo not given),-4.54%
5,O=C1NC[C@H](CCCCN2C[C@H](Cc3ccccc3)N(Cc3ccccc3)C(=O)C2=O)N(CCc2ccc(O)cc2)C1=O,-1.72%
6,Oc1c(C(c2ccccn2)N2CCOCC2)ccc2cccnc12 (stereo not given),-91.8% (active)
7,CC/C(O)=N\S(=O)(=O)c1ccc(N=NN(C)C)cc1,0%
8,CCOC(=O)[C@]12CCCC=C1N(CCC1=CCCCC1)C(=O)[C@H](CC(=O)N1CCSCC1)C2,-5.61%
9,COc1ccccc1Cc1c(-c2ccc(Cl)cc2)nc2c3ccccc3ccn12,9.04%
10,Oc1ccc(N=Nc2nccs2)c(O)c1,-77.5% (active)
11,O=C(NCc1ccccc1)C(c1ccc(F)cc1)N1CCN(C(=O)C2CCCO2)CC1 (stereo not given),20.6%
12,O=C1c2ccccc2C(=O)N1CCCc1nc(-c2ccccc2)no1,1.31%
13,O=C(C(NS(=O)(=O)c1cccc2nsnc12)c1ccccc1)N1CCN(c2ccccc2)CC1 (stereo not given),-0.046%
14,Cc1ccc(-n2ncc3c(Nc4cccc(C(=O)O)c4)ncnc32)cc1,-66.4% (active)
15,C[C@H]1COc2cc(N3CCSCC3)ccc2S(=O)(=O)N1,3.55%
16,CC(C)C1Cc2[nH][nH]c(=O)c2C(c2ccc(Cl)cc2)O1 (stereo not given),-11.7%
17,COC(=O)C1=C(C)NC(=O)/C1=C/c1ccc(CNS(=O)(=O)c2ccc(C)cc2)o1,-8.38%
18,CC(C)(C)C(=O)CSc1nc2ccccc2o1,10%
19,COc1cccc(/C=N/NC(=O)c2[nH]nc3c2CCc2ccccc2-3)c1O,-65.7% (active)
20,O=C(Nc1ccccc1)Oc1cccc2cccnc12,-91.9% (active)
21,COC(=O)C[C@@H]1C=C[C@@H](NC(=O)c2cccnc2)[C@@H](CO)O1,13.6%
22,CCOc1ccc(-n2c(O)c(/C=N/Nc3nnc(C)c(=O)[nH]3)c3ccccc3c2=O)cc1,-93.7% (active)
23,CCC(C)CN1C(=O)CN(S(C)(=O)=O)CC1(C)C(=O)Nc1ccc2c(c1)OCCO2 (stereo not given),16.6%

row,SMILES,activity change
1,CCOc1cccc2c1OC1(CCCCC1)N1N=C(c3cccnc3)CC21 (stereo not given),-13.8%
2,NNC(=O)c1nnn(-c2nonc2N)c1CN1CCCC1,4.15%
3,Cc1ccc(S(=O)(=O)n2oc(=O)c(C3CCCCC3)c2N)cc1,-78.3% (active)
4,CCOC(=O)N1CCN(C(=O)C2CCN(c3ncnc4c3sc3cccc(F)c34)CC2)CC1,-5.48%
5,O=C(Nc1ccccc1F)C1C2C=CC3(O2)C1C(=O)N(c1cccnc1)C3C(=O)NC1CCCCC1 (stereo not given),4.1%
6,COc1cc(N2CCCC2)c(OC)cc1/C=C(/C#N)c1cccc(Br)c1,-67% (active)
7,CCOC(=O)[C@]12CCCC=C1N(CCC1=CCCCC1)C(=O)[C@H](CC(=O)N1CCCCC1)C2,-1.85%
8,Cc1cccc(N(CC(=O)N2CCCC2)S(C)(=O)=O)c1C,7.01%
9,Cc1ccc(Cn2cc(CN3CC(N4CCN(C)CC4)CS3(=O)=O)nn2)cc1 (stereo not given),2.69%
10,Cc1ccc(NC(=O)CSc2nn3c(=O)c(C)nnc3s2)cc1Cl,-81.7% (active)
11,FC(F)(F)c1cccc(-c2nc3ccccc3n2C(c2ccccc2)c2nc3ccccc3[nH]2)c1 (stereo not given),-13.3%
12,CC(=O)N1CCCc2cc(S(=O)(=O)N3CCCC(C(=O)N4CCN(c5cccc(Cl)c5)CC4)C3)ccc21 (stereo not given),-12.9%
13,COc1ccc(/C=N/Nc2ncnc3sc4c(c23)CCCC4)cc1O,-78.1% (active)
14,COc1ccc(C(C(=O)NCc2ccccc2)n2c(=O)c(-c3ccccc3)nc3ccccc32)cc1 (stereo not given),0.529%
15,CC(=O)N1Cc2cc(C(=O)NCc3cccc(F)c3)nc(-c3cccc(C4=CCCCC4)c3)c2[C@H]1CCO,0.697%
16,O=C(O)C1C2CC2CN1C(=O)c1ccc(Cl)cc1Cl (stereo not given),2.75%
17,CC(C)(C)C(=O)NCCCNc1ccc([N+](=O)[O-])cc1,-1.69%
18,O=[N+]([O-])c1ccc(N/N=C2/CCCCC2c2ccccn2)c([N+](=O)[O-])c1 (stereo not given),-4.9%
19,CCOC(=O)N1CCN(C(c2ccnc3ccccc23)c2nnnn2-c2c(C)cccc2C)CC1 (stereo not given),18.3%
20,Cc1cccc(-n2cnc(C(=O)NNC(=S)Nc3ccccc3)c2)n1,-90.4% (active)
21,COc1ccc2c(c1)N(C)/C(=C1/SC(=S)N(NC(C)=O)C1=O)S2,-8.77%
22,O=C(CSc1nc2ccccc2o1)N1CCN(c2ccccc2)CC1,0.782%
23,CC1(C)OC(=O)C2=C(C[C@@H](C3CC3)O[C@H]2CCc2cccc(Cl)c2)O1,7.67%

row,SMILES,activity change
1,COc1ccc(CCn2c(=N)c(C(=O)NCc3ccco3)cc3c(=O)n4cccc(C)c4nc32)cc1,-68.6% (active)
2,Nc1nc2ncccn2c1-c1ccccc1,3.63%
3,O=S1(=O)CC(N2CCSCC2)CN1Cc1cn(Cc2cccc(Cl)c2)nn1 (stereo not given),0.627%
4,C[C@H]1CN([C@@H](C)CO)C(=O)CCCn2nncc2CO[C@@H]1CN(C)Cc1ccc(Oc2ccccc2)cc1,13.9%
5,COC(=O)C[C@@H]1C=C[C@@H](NC(=O)c2ccc3c(c2)OCO3)[C@@H](CO)O1,-3.63%
6,O=C(COc1ccccc1F)Nc1nc(-c2ccccn2)cs1,-84.1% (active)
7,CCOC(=O)[C@]12CCC=C1N(Cc1ccco1)C(=O)[C@H](CC(=O)N1CCSCC1)C2,13%
8,CC(=NNC(=S)N1CCCCCC1)c1ccccn1,-88.5% (active)
9,O=C(NCc1ccccn1)c1cnc2sccn2c1=O,-1.07%
10,CC(C)Sc1ncnc2c1cnn2-c1ccccc1,16.7%
11,CCCC(C(=O)OCCN(CC)CC)(c1ccccc1)c1ccccc1,-20.2%
12,Oc1ccc2ccccc2c1N=Nc1nccs1,-81.4% (active)
13,O=C(CN1CCN(Cc2ccccc2)CC1)NC(c1ccccc1)c1ccccc1,-3.09%
14,CCN(CC(=O)Nc1ccc(NC(C)=O)cc1)C(=O)C1CC(=O)N(c2ccc3c(c2)OCCO3)C1 (stereo not given),-0.253%
15,COc1cc(N2C(=O)CSC2=S)cc(OC)c1OC,-9.23%
16,CCCc1c(C(=O)Nc2ccc(F)cc2)cnn1-c1ccccc1,1.46%
17,O=[N+]([O-])c1cccc(S(=O)(=O)NCc2ccccn2)c1,-5.71%
18,CCCNC(=O)c1cc(C2CCCCN2S(=O)(=O)c2cn(C)cn2)on1 (stereo not given),0.952%
19,CCCc1c(-c2ccccc2F)ncn1Cc1ccccc1OC,-11.2%
20,O=C(Cc1ccc(Cl)cc1)c1ccccc1,4.47%
21,CCOc1ccc(NC(=S)N2CCCCCC2)cc1,-13.8%
22,Cc1cccc(N(C(=O)c2ccc(CN3CCOCC3)o2)C(C(=O)NC2CCCCC2)c2ccc(F)cc2)c1 (stereo not given),0%
23,O=C(NCCOc1ccccc1)c1ccccc1F,6.38%

row,SMILES,activity change
1,CC(=O)C[C@@H]1OC[C@H](C)N1S(=O)(=O)c1ccc(C)cc1,-0.665%
2,COc1ccccc1C(=O)NCC(=O)OCC(=O)NNC(=O)c1ccc(Br)cc1,-6.57%
3,Cc1ccc(S(=O)(=O)N[C@H](CO)C(C)C)cc1,4.31%
4,Oc1c(CN2CCN(c3ccc(F)cc3)CC2)cc(Cl)c2cccnc12,-81.4% (active)
5,CC(C)C[C@H]1CNC(=O)C(=O)N1C[C@@H]1CCCN1C[C@H](Cc1ccccc1)N1C[C@H](CC(C)C)N(CC2CCCCCC2)C(=O)C1=O,-1.64%
6,CC1CN(C(=O)c2cccc(NS(=O)(=O)c3ccc(Br)cc3)c2)CC(C)O1 (stereo not given),-2.46%
7,Cc1cc(C(=O)N/N=C/c2cc([N+](=O)[O-])cc(C)c2O)n[nH]1,-77.5% (active)
8,COc1ccc(NC(=O)CCNC(=O)Cn2cnc3sc4c(c3c2=O)CCCC4)cc1OC,-2.73%
9,Cc1cc(C)c(S(=O)(=O)NN=C2c3ccccc3[C@H]3Cc4csc[n+]4[C@@H]23)c(C)c1,-12.5%
10,Cc1ccc(Nc2ncnc3c2cnn3C)c(C)c1,8.85%
11,CCN(CC(=O)NC1CCS(=O)(=O)C1)c1nc(-c2cccnc2)nc2ccccc12 (stereo not given),5.63%
12,Cc1nnc(N/N=C/c2ccccn2)[nH]c1=O,-72.8% (active)
13,COc1ccc2c(c1)c(=Cc1ccc(N(C)C)cc1)c1cc(-c3ccccc3)[n+](C)n12,-69.4% (active)
14,Cc1cc(NC(=O)[C@H](C)NC(=O)c2ccco2)ccc1Br,0.811%
15,Cc1cc(C)n2c(Nc3c(C)cccc3C)c(CCc3ccccc3)nc2n1,-0.972%
16,COc1ccc(N2c3ccccc3CN(Cc3ccccc3)[C@@H](C)[C@H]2Cc2ccc(-c3ccccc3)cc2)cc1,-12.3%
17,CCCCc1c(-c2ccc(Br)cc2)ncn1CCc1ccccc1OC,-13.5%
18,Cn1c(N)c(C(=O)COC(=O)COc2ccc(Cl)cc2)c(=O)n(C)c1=O,-10.5%
19,Cc1c(NS(=O)(=O)c2ccc(NC3CCCC3)c([N+](=O)[O-])c2)c(=O)n(-c2ccccc2)n1C,-0.483%
20,C/C(=N\Nc1ccc(Cl)nn1)c1ccccc1O,-71.4% (active)
21,CCOc1cc(/C=N/NC(=O)c2cccc(S(=O)(=O)N3CCOCC3)c2)ccc1OCC(=O)N(C)C,-8.33%
